From PubChem BioAssay (NCATS)
Records with an inconclusive call do not appear. Calls follow the shape of the dose curve; as a rule, active = well fitted curve in either direction with a large enough effect (not every such curve was filed as active); inconclusive = small, poorly fitted or top-dose-only effect, or another doubt; inactive = flat fitted curve, though single readings scatter.

Experiment: AP1 Signaling Pathway (AID 357);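 also: ME-180 reporter cells stimulated with EGF at its EC50 level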
Settings: ME-180 AP-1-bla reporter, EGF-induced, beta-lactamase ratio, 5 h; at 17.2 µM (top of the series) unless noted
In short: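 Read-out was the 460nm/530nm emission ratio (excitation 405nm) after CCF4 loading for 2.5 hours at room temperature. Cells carried an AP-1-driven beta-lactamase reporter, were stimulated with EC50 EGF plus compound for 5 hours, and AC50 values came from titrations.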
% is scaled to controls: 0 for no effect and ±100 for the full control effect.

Activity change, negative = inhibition, inactive:
O=C(O)CCCCCCC1C(=O)NC(=O)N1CCC(O)C1CCCCC1 (stereo not given) -4.54%
CN1CCN(c2nc3c(c(=O)n(C)c(=O)n3C)n2Cc2cccc3ccccc23)CC1 -9.31%
Cc1cc(Cn2ccnc2)c(C)cc1Cn1ccnc1 0.168%
Cc1ccc(S(=O)(=O)/C(C#N)=C/c2c(N3CCN(C)CC3)nc3c(C)cccn3c2=O)cc1 9.07%
CN(CCOC(=O)c1cccc(Br)c1)C(C)(C)C 9.82%
CCC(=O)Oc1ccc(C(CC)C(CC)c2ccc(OC(=O)CC)cc2)cc1 (stereo not given) -8.93%
CC(C)OC(=O)C(C#N)c1nc2ccccc2nc1N1CCN(Cc2ccc3c(c2)OCO3)CC1 (stereo not given) -10.5%
CCCc1cc(Nc2c(C)n(C)n(-c3ccccc3)c2=O)n2c(nc3ccccc32)c1C#N -3.24%
COc1cccc(-c2nc(N3CC(C)CC(C)C3)c3ccccc3n2)c1O (stereo not given) 13.7%
CC(C)COc1ccc(C(=O)OCCN2CCOCC2)c(O)c1 1.3%
O=S(=O)(c1ccc(Cl)cc1)N1CCC(N2CCCCCC2)CC1 9.12%
C=CCSc1nnc2n(-c3ccccc3OC)c(=O)c3c4c(sc3n12)CCC4 7%
Cc1ccc(N2C(=O)CC(N(O)C3CC(=O)N(c4ccc(C)cc4)C3=O)C2=O)cc1 (stereo not given) -20.5%
Oc1ccc(Br)cc1-c1cc(-c2ccccc2F)[nH]n1 13.3%
CC1CN(C2CCN(C(=O)c3ccccc3)CC2)CC(C)O1 (stereo not given) -5.21%
CCC(CC)c1nc2cc(OC)c(OC)cc2c(=O)o1 -1.43%
CCCOc1ccc(Cc2nn[nH]n2)cc1 6.52%
COC(=O)c1sc2nc(N3CCCCC3)c3c(c2c1N)CC(C)(C)N(C)C3 21%
N#CC(C(=O)NC1CCCCC1)c1nc2ccccc2nc1N1CCN(c2ccccc2F)CC1 (stereo not given) -12.2%
CCC1CCCCN1c1nc(-c2cccc(OC)c2O)nc2ccccc12 (stereo not given) -8.8%
CNC(=O)Nc1cccc(NC(=O)NC)n1 13%
C=CCOC(=O)C(C#N)c1nc2ccccc2nc1N1CCC(C(=O)OCC)CC1 (stereo not given) -17.2%
O=c1[nH]c(CN2CCCCC2)nc2c1C1(CCCC1)Cc1ccccc1-2 14.5%
CSc1nc2[nH]c3c(c2c2nnnn12)CCCC3 -20.6%
COc1ccc(C(=O)Nc2cccnc2)cc1C(=O)Nc1cccnc1 3.61%
O=c1cc(-c2ccco2)nc(-c2cccs2)o1 6.68%
COCCCNc1nc(-c2ccncc2)nc2ccccc12 -12.4%
c1ccc2c(NCC3CCCO3)nc(-c3ccncc3)nc2c1 (stereo not given) -9.19%
COCCCNC(=O)c1c(N)n(/N=C/c2ccccn2)c2nc3ccccc3nc12 -25.1%
CC(C)OC(=O)c1nn2c(C(F)(F)F)cc(-c3ccc(Br)o3)nc2c1Br -6.76%
COc1cccc(-c2nc(NCCN3CCOCC3)c3ccccc3n2)c1O -15.3%
C=CCNc1nc(N2CCCCC2)c(C#N)c2c1CN(Cc1ccccc1)CC2 1.37%
Cc1ccsc1C1NC(=O)c2c(sc3c2CCCC3)N1 (stereo not given) -25.1%
Cc1cccn2c(=O)c3cc(C(N)=S)c(=N)n(CCCOC(C)C)c3nc12 -0.111%
Cc1nc(NS(=O)(=O)c2ccccc2)sc1NC(=O)OC(C)C 3.92%
CCCc1nc(N2CCOCC2)c(C#N)c2c1CCCC2 -22%
CC(=O)Nc1ccc(Oc2ccc3nc(C)[nH]c3c2)cc1 -4.84%
CCCCCCn1cc(C(=O)O)c(=O)c2ccccc21 -9%
Clc1ccc2[nH]c3c(NCCN4CCOCC4)ncnc3c2c1 -14.6%
CCOC(=O)C(C)Sc1nc(-c2cccs2)ccc1C#N (stereo not given) 7.21%

Experiment: Stat Signaling Pathway (AID 446);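 also: ME-180 cervical cancer cells given 40 pM IL-6 alongside compound; SIE-controlled beta-lactamase reporter measured as 460/530 nm FRET emission ratio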
Settings: ME-180 SIE beta-lactamase reporter, IL-6 stimulated, 5 h; at 17.2 µM (top of the series) unless noted
In short: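 Screening format detects activators and inhibitors alike: ME-180 SIE-bla cells stimulated at 40 pM IL-6 for 5 hrs with compound, then dual-emission beta-lactamase read at 405 nm excitation.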

activity, negative = inhibition, inactive:
O=C(O)CCCCCCC1C(=O)NC(=O)N1CCC(O)C1CCCCC1 (stereo not given) 14.6%
CN1CCN(c2nc3c(c(=O)n(C)c(=O)n3C)n2Cc2cccc3ccccc23)CC1 -2.69%
Cc1cc(Cn2ccnc2)c(C)cc1Cn1ccnc1 2%
Cc1ccc(S(=O)(=O)/C(C#N)=C/c2c(N3CCN(C)CC3)nc3c(C)cccn3c2=O)cc1 -7.22%
CN(CCOC(=O)c1cccc(Br)c1)C(C)(C)C 7.11%
CCC(=O)Oc1ccc(C(CC)C(CC)c2ccc(OC(=O)CC)cc2)cc1 (stereo not given) -3.77%
CC(C)OC(=O)C(C#N)c1nc2ccccc2nc1N1CCN(Cc2ccc3c(c2)OCO3)CC1 (stereo not given) -12.7%
CCCc1cc(Nc2c(C)n(C)n(-c3ccccc3)c2=O)n2c(nc3ccccc32)c1C#N 0.163%
COc1cccc(-c2nc(N3CC(C)CC(C)C3)c3ccccc3n2)c1O (stereo not given) 8.47%
CC(C)COc1ccc(C(=O)OCCN2CCOCC2)c(O)c1 0.653%
O=S(=O)(c1ccc(Cl)cc1)N1CCC(N2CCCCCC2)CC1 3.47%
C=CCSc1nnc2n(-c3ccccc3OC)c(=O)c3c4c(sc3n12)CCC4 6.42%
Cc1ccc(N2C(=O)CC(N(O)C3CC(=O)N(c4ccc(C)cc4)C3=O)C2=O)cc1 (stereo not given) -25.3%
Oc1ccc(Br)cc1-c1cc(-c2ccccc2F)[nH]n1 -0.726%
CC1CN(C2CCN(C(=O)c3ccccc3)CC2)CC(C)O1 (stereo not given) 3.62%
CCC(CC)c1nc2cc(OC)c(OC)cc2c(=O)o1 -3.88%
CCCOc1ccc(Cc2nn[nH]n2)cc1 2.28%
COC(=O)c1sc2nc(N3CCCCC3)c3c(c2c1N)CC(C)(C)N(C)C3 9.93%
N#CC(C(=O)NC1CCCCC1)c1nc2ccccc2nc1N1CCN(c2ccccc2F)CC1 (stereo not given) -5.87%
CCC1CCCCN1c1nc(-c2cccc(OC)c2O)nc2ccccc12 (stereo not given) -4.92%
CNC(=O)Nc1cccc(NC(=O)NC)n1 0.623%
C=CCOC(=O)C(C#N)c1nc2ccccc2nc1N1CCC(C(=O)OCC)CC1 (stereo not given) -10.4%
O=c1[nH]c(CN2CCCCC2)nc2c1C1(CCCC1)Cc1ccccc1-2 -7.96%
CSc1nc2[nH]c3c(c2c2nnnn12)CCCC3 -10.8%
COc1ccc(C(=O)Nc2cccnc2)cc1C(=O)Nc1cccnc1 -4.76%
O=c1cc(-c2ccco2)nc(-c2cccs2)o1 8.1%
COCCCNc1nc(-c2ccncc2)nc2ccccc12 -12.9%
c1ccc2c(NCC3CCCO3)nc(-c3ccncc3)nc2c1 (stereo not given) 4.85%
COCCCNC(=O)c1c(N)n(/N=C/c2ccccn2)c2nc3ccccc3nc12 -10.3%
CC(C)OC(=O)c1nn2c(C(F)(F)F)cc(-c3ccc(Br)o3)nc2c1Br 8.51%
COc1cccc(-c2nc(NCCN3CCOCC3)c3ccccc3n2)c1O 6.04%
C=CCNc1nc(N2CCCCC2)c(C#N)c2c1CN(Cc1ccccc1)CC2 -3.92%
Cc1ccsc1C1NC(=O)c2c(sc3c2CCCC3)N1 (stereo not given) -6.73%
Cc1cccn2c(=O)c3cc(C(N)=S)c(=N)n(CCCOC(C)C)c3nc12 13.3%
Cc1nc(NS(=O)(=O)c2ccccc2)sc1NC(=O)OC(C)C 3.96%
CCCc1nc(N2CCOCC2)c(C#N)c2c1CCCC2 -12.3%
CC(=O)Nc1ccc(Oc2ccc3nc(C)[nH]c3c2)cc1 -5.58%
CCCCCCn1cc(C(=O)O)c(=O)c2ccccc21 8.19%
Clc1ccc2[nH]c3c(NCCN4CCOCC4)ncnc3c2c1 -0.484%
CCOC(=O)C(C)Sc1nc(-c2cccs2)ccc1C#N (stereo not given) -3.63%
